In PubChem BioAssay (Tox21):
A number with no mark means an inactive call. Activity calls are given as the source filed them. Calls follow the shape of the dose curve; as a rule, active = well fitted curve in the direction sought with a large enough effect in the repeat runs; inconclusive = weak or mixed curves; inactive = flat fitted curve, though single readings scatter.

Assay: qHTS assay to test for compound auto fluorescence at 460 nm (blue) in HEK293 cell free culture (AID 720681)
Conditions: cell-free medium, autofluorescence 405/460 nm (blue); series mostly up to 91.3 µM
Excerpt: U.S. Tox21 Program National Center for Advancing Translational Sciences [NCATS] NIH Chemical Genomics Center [NCGC] U.S. Environmental Protection Agency [EPA] National Institutes of Environmental Health Sciences [NIEHS] National Toxicology Program [NTP] U.S. Food and Drug Administration [FDA] Tox21 Assay Overview: Compound auto fluorescence often interferes with screening of the compound library against various biological targets and signaling pathways. Some of these compounds may have fluorophoric properties. Such properties may interfere with the assay outputs resulting in false positives and/or negatives. To decrease such complications and ensure the compound activities are relevant in terms of biological response, the Tox21 10K compound library was screened for auto fluorescence. From the fluorophores used as reporter signals in our screening assays, the auto fluorescence equivalencies of compounds against three fluorophores have been evaluated: Triamterene, Fluorescein and Rose Bengal sodium for blue, green and red fluorescence, respectively. The fluorescence intensities were measured using Excitation/Emission wavelengths at 405/460nm, 485/535nm and 540/590nm for blue, green and red labels, respectively. This assay includes the blue fluorescence data.
Tox21 Assay Protocol Summary: 5 uL of culture medium (DMEM containing 10% FBS) per well was dispensed into black wall/clear bottom 1536-well plates using a Multidrop Combi Dispenser (ThermoFisher Scientific, Waltham, MA). After 23 nL compound or DMSO vehicle was transferred into assay plate by a pintool work station (Kalypsys, San Diego, CA), fluorescence intensities in the assay plates were measured by an Envision (PerkinElmer, Shelton, CT) plate reader using three labels for measuring blue, green and red fluorescence at […] 460, 535 and 590nm respectively.
% is scaled to controls: 0 for no effect and ±100 for the full control effect.

Question: With N#CC1(N)CCCCC1 as the molecule, how does the outcome read?
Answer: The outcome was “inactive”.

Question: Which outcome does the source give for Cc1ccc2ccccc2n1 here?
Answer: The outcome was “inactive”.

Question: Which outcome does the source give for CCCCC(CC)COC(=O)CC#N (stereo not given) here?
Answer: Its outcome is “inactive”.

Question: With C=CCCCCCCCCCCCCCC as the molecule, how does the fluorescence, % of fluorescent control read?
Answer: Its fluorescence, % of fluorescent control is 0.006% [at 18.6 µM].

Question: For CCc1ncc(C)[nH]1, which outcome is on record?
Answer: Its outcome is “inactive”.

Question: With CC(C)(C)NCC(O)COc1cccc2c1CCC(=O)N2 (stereo not given) as the molecule, how does the fluorescence, % of fluorescent control read?
Answer: The fluorescence, % of fluorescent control was 0.183% [at 18.6 µM].

Question: With CNCCc1ccccn1 as the molecule, how does the fluorescence, % of fluorescent control read?
Answer: Its fluorescence, % of fluorescent control is 0.0128% [at 18.6 µM].

Question: Which outcome does the source give for C/C=C(\C)C(=O)OC/C=C(\C)CCC=C(C)C here?
Answer: The outcome was “inactive”.

Question: Which outcome does the source give for N=C(N)N here?
Answer: Its outcome is “inactive”.

Question: With CCN1CCN(C(=O)N[C@@H](C(=O)N[C@@H]2C(=O)N3[C@@H]2SC(C)(C)[C@H]3C(=O)O)c2ccccc2)C(=O)C1=O as the molecule, how does the outcome read?
Answer: The outcome was “inactive”.

Question: For CN(C)CCCN(C)C, which fluorescence, % of fluorescent control is on record?
Answer: Its fluorescence, % of fluorescent control is -0.55% [at 3.72 µM].

Question: With Clc1cc(Cl)c(Cl)c(Cl)c1Cl as the molecule, how does the outcome read?
Answer: The outcome was “inactive”.

Question: Which outcome does the source give for CSC(=O)c1cccc2nnsc12 here?
Answer: Its outcome is “inactive”.

Question: Which outcome does the source give for O=S(=O)(O)c1cc(I)c(O)c2ncccc12 here?
Answer: Its outcome is “inactive”.

Question: For Cc1ccccc1OCC(=O)O, which outcome is on record?
Answer: The outcome was “inactive”.

Question: For Cc1nnc(C(=O)NC(C)(C)c2nc(C(=O)NCc3ccc(F)cc3)c(O)c(=O)n2C)o1, which outcome is on record?
Answer: The outcome was “inactive”.

Question: With CCCCN1C(=O)c2ccccc2C1=O as the molecule, how does the outcome read?
Answer: Its outcome is “inactive”.

Question: Which outcome does the source give for O=C(O)P(=O)(O)O here?
Answer: Its outcome is “inactive”.

Question: For CC(C)OCCO, which outcome is on record?
Answer: Its outcome is “inactive”.

Question: With CC(=O)Nc1ccc(OCCOCCOc2ccc(NC(C)=O)cc2)cc1 as the molecule, how does the outcome read?
Answer: Its outcome is “inactive”.

Question: Which outcome does the source give for CCCCN(CCCC)CCCCCCN(CCCC)CCCC here?
Answer: Its outcome is “inactive”.

Question: Which outcome does the source give for O=C(O)CCCCCCCCCC(=O)O here?
Answer: Its outcome is “inactive”.

Question: With CC(=O)OC/C=C(/C)CCC=C(C)C as the molecule, how does the outcome read?
Answer: The outcome was “inactive”.

Question: For COc1ccc(Cl)cc1C, which outcome is on record?
Answer: The outcome was “inactive”.

Question: Which outcome does the source give for Cc1ccc(O)c([N+](=O)[O-])c1 here?
Answer: The outcome was “inactive”.

Question: For O=P(O)(O)C(O)(Cc1cccnc1)P(=O)(O)O, which outcome is on record?
Answer: The outcome was “inactive”.

Question: With CN(C)CCc1c[nH]c2ccc(C[C@H]3COC(=O)N3)cc12 as the molecule, how does the outcome read?
Answer: The outcome was “inactive”.

Question: Which fluorescence, % of fluorescent control does the source give for CCCCCCCCCCCCCCCC(=O)OC here?
Answer: Its fluorescence, % of fluorescent control is -0.0484% [at 18.6 µM].

Question: With CCC(C)c1nccnc1OC (stereo not given) as the molecule, how does the outcome read?
Answer: Its outcome is “inactive”.

Question: For CN(C)c1cc(NC(=O)CNC(C)(C)C)c(O)c2c1C[C@H]1C[C@H]3[C@H](N(C)C)C(=O)C(C(N)=O)=C(O)[C@@]3(O)C(=O)C1=C2O, which outcome is on record?
Answer: Its outcome is “inactive”.

Question: For C[C@@H]1NC(=O)[C@@H](N)CNC(=O)[C@H](C2CCNC(N)=N2)NC(=O)/C(=C/NC(N)=O)NC(=O)[C@H](CNC(=O)C[C@@H](N)CCCN)NC1=O (stereo not given in full), which outcome is on record?
Answer: Its outcome is “inactive”.

Question: With Cc1ccccc1C#N as the molecule, how does the outcome read?
Answer: Its outcome is “inactive”.

Question: With CC/C=C/CCCCCCCCCCOC(C)=O as the molecule, how does the outcome read?
Answer: Its outcome is “inactive”.

Question: With CCCCCCCCCCCCCCBr as the molecule, how does the outcome read?
Answer: The outcome was “inactive”.

Question: For CC(O)C(CO)C(C)O (stereo not given), which outcome is on record?
Answer: The outcome was “inactive”.

Question: For O=C(O)CCC(=O)Nc1ccc(S(=O)(=O)Nc2nccs2)cc1, which fluorescence, % of fluorescent control is on record?
Answer: The fluorescence, % of fluorescent control was -0.0604% [at 18.6 µM].

Question: For Cc1ccc(N)nc1, which outcome is on record?
Answer: The outcome was “inactive”.

Question: For CC(=O)SCC(CC(=O)c1ccc(C)cc1)C(=O)O (stereo not given), which outcome is on record?
Answer: Its outcome is “inactive”.

Question: Which outcome does the source give for C=CCn1cc[n+](C)c1 here?
Answer: Its outcome is “inactive”.

Question: Which outcome does the source give for Cc1cc(C)c(N)c(Cl)c1 here?
Answer: Its outcome is “inactive”.
